Bioassay records from PubChem.
Sm TGR inh = qHTS Assay for the Inhibitors of Schistosoma Mansoni Peroxiredoxins | Schistosoma mansoni thioredoxin glutathione reductase (TGR), Q962Y6 | Potency, µM (doses to about 114 µM), usual class: inhibitors | purified TGR, DTNB reduction, TNB absorbance 405 nm | AID 485364, 2010 | 3% of 360,000 active; further: nearly all actives have a fitted effect of over 60% in size
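First, TGR (20 nM dispensed) and NADPH were mixed with compound. Second, a 15 min room-temperature incubation followed. Third, further NADPH and then DTNB were added to start the reaction. Finally, TNB absorbance was monitored kinetically.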
Pf growth 48h = Primary qHTS for delayed death inhibitors of the malarial parasite plastid, 48 hour incubation; P. falciparum luciferase growth in erythrocytes, 48 h; Potency, µM (highest dose often 28.7 µM), actives largely listed as inhibitors; 5.9% of 310,000 active
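Here the parasites carry a stable luciferase gene and grow inside erythrocytes in Albumax-based RPMI medium with compound for one erythrocytic cycle. Activity is scored as loss of luminescent signal.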
Pf growth 96h = Primary qHTS for delayed death inhibitors of the malarial parasite plastid, 96 hour incubation; P. falciparum luciferase reporter growth, 96 h; Potency, µM (doses to about 28.7 µM), most hits filed as inhibitors; 6.9% of 320,000 active
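Luminescence readout: decreased luciferase signal marks inhibited growth of reporter-expressing P. falciparum in infected red cells (2% hematocrit, 0.05% parasitemia final), exposed to compound two generations (96 h, 37 C, 5% CO2).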
SARS PLpro yeast = qHTS of Yeast-based Assay for SARS-CoV PLP | S. cerevisiae expressing SARS-CoV PLpro, growth rescue | Potency, µM (top dose mostly 32.9 µM), most hits filed as activators | 0.19% of 330,000 active | AID 485353, 2010; calls by dose curve; further: nearly all actives have a fitted effect of over 55% in size
A number is an active result; 0 = inactive; ? = inconclusive; - = no result given; ! = not active in a repeat; [ ] = remark or other dose. A selection: hits, their analogues and other compounds. The true share with any hit is near 12%. Unless noted, the call rests on the fitted dose curve; in most records, active means well fitted curve in the direction sought with a large enough effect; inconclusive means small, poorly fitted or top-dose-only effect, or another doubt; inactive means no such curve, though single readings can be large; an effect the other way counts as inactive or inconclusive.

SMILES	Sm TGR inh	Pf growth 48h	Pf growth 96h	SARS PLpro yeast
O=C(NCc1cccnc1)c1ccc(-c2ccc(Cl)cc2)o1	0	0	0	0
CC(C)CC(C(=O)NCCc1ccccc1)N1Cc2ccccc2C1=O (stereo unspecified)	0	-	-	-
COc1ccc2c(c1)CCc1c(C(=O)Nc3c(C)nn(Cc4ccccc4)c3C)noc1-2	89µM!	-	0	0
COCCNP(=O)(c1ccccc1)c1nc2ccccc2s1 (stereo unspecified)	0	0	-	0
O=C(c1cccc([N+](=O)[O-])c1)N1CCCC(C(=O)N2CCN(c3ccccc3)CC2)C1 (stereo unspecified)	0	0	0	0
CCN(C(=O)CSc1nc2ccccc2n1CC(=O)N(C)C1CCCCC1)c1ccccc1	0	-	-	-
Cc1ccc(-c2csc3ncnc(N4CCN(c5ccccc5O)CC4)c23)cc1	0	9.3µM	10µM	0
Cc1ccc(NC(=O)Cn2cc(S(=O)(=O)c3ccc(C)cc3)c(=O)c3cc4c(cc32)OCO4)cc1	0	-	-	-
COc1ccccc1N1CCN(CC(O)COc2ccc(S(=O)(=O)N3CCOCC3)cc2)CC1 (stereo unspecified)	0[11.4 µM]	-	8.3µM	0
COc1ccc(C(=O)C(CCCCC(CN(C)C)C(=O)c2ccc(OC)cc2)CN(C)C)cc1 (stereo unspecified)	0	10.4µM	9.28µM	0
O=C(CSc1nnc(-c2ccc(Br)o2)n1Cc1ccccc1)c1ccccc1F	35.5µM	9.28µM	?	0
COc1cccc(N(C(=O)c2ccco2)C(C(=O)NC2CCCC2)c2ccc(N(C)C)cc2)c1 (stereo unspecified)	0	0	0	?
COC(=O)C(CC(=O)c1ccc(Br)cc1)n1cccn1 (stereo unspecified)	4.5µM	0	0	0
Cc1oc2cc3oc(=O)c(CCC(=O)NCCc4ccccc4F)c(C)c3cc2c1C	0	-	-	-
Cc1cc(NC(=O)c2ccc(C)c([N+](=O)[O-])c2)no1	0	0	?	0
COc1cc(CN2CCN(C(=O)CC(C)C)CC2)cc(OC)c1O	13µM	0	?	0
CC1CC(C)CN(S(=O)(=O)c2ccc(NC(=O)C3CC(=O)N(Cc4ccccc4)C3)cc2)C1 (stereo unspecified)	0	?	?	0
Cc1cc(NC(=O)Cn2c(=O)oc3cc(S(=O)(=O)N4CCCC4)ccc32)ccc1Br	0	-	-	-
O=C(O)CCN1C(=O)C2CCCCC2C1=O (stereo unspecified)	0	-	0.74µM	0
COc1ccc(OC)c(-c2csc(NC(=O)Cc3ccccc3)n2)c1	0	?	?	0
Cc1ccccc1NC(=O)Cc1nc(COC(=O)Cc2c(F)cccc2Cl)cs1	0	?	?	0
O=C(NNC(=O)c1cc(-c2ccco2)nc2ccccc12)c1ccccc1	11.2µM	?	?	0
N=c1c(S(=O)(=O)c2ccccc2)cc2c(=O)n3ccccc3nc2n1Cc1ccco1	?	-	-	0
COC(=O)c1ccc(-c2ccc(CNCC(O)c3ccccc3)o2)cc1 (stereo unspecified)	0	2.6µM	12µM	0
ClC(Br)=C(n1cnc2ccccc21)n1cnc2ccccc21	0	10µM	0	0
SMILES	Sm TGR inh	Pf growth 48h	Pf growth 96h	SARS PLpro yeast
COc1ccc(CNC(=O)CCNS(=O)(=O)c2ccc(NC(C)=O)cc2)cc1OC	0	0	0	0
O=C(c1nc2ccc(Cl)cn2c1CNCCn1ccnc1)N1CCCCCCC1	0	?	?	0
COc1ccc2c(c1OC)C(=O)N1c3ccccc3C(=O)N(c3ccc(F)cc3)C21 (stereo unspecified)	0	?	?	0
CC(C)CCNC(=O)c1ccc2c(c1)nc1n2CCCCC1	0	-	-	-
Cc1nc2c(cnn2-c2ccccc2Cl)c(=O)n1-c1ccc(N2CCC(C)CC2)cc1	0	-	0	0
C1CCC2(CC1)C1=C(CCCC1)Nc1nnnn12	45µM	0	0	0
COc1ccc(C(C)=O)cc1COC(=O)C(CO)NS(=O)(=O)c1ccc(Br)cc1 (stereo unspecified)	13µM	0	0	0
O=C(Nc1ccc(F)cc1)C(c1ccccc1)N1CCN(CC(=O)N2CCCC2)CC1 (stereo unspecified)	0	?	?	0
CCn1c(-c2ccccc2Cl)nn(CC(=O)NCCc2ccccc2)c1=S	0	0	?	0
COc1ccc(NC(=O)c2cc(-c3ccncc3)nc3ccccc23)c(OC)c1	-	-	-	0
CC(C)C[C@@H](C)C(=O)N(Cc1ccccc1)c1ccccc1	0	0	?	0
Cc1cc(C)c(NC(=O)CS(=O)CC(=O)Nc2ccc(N3CCOCC3)cc2)c(C)c1 (stereo unspecified)	0	0	0	0
Nc1nonc1-c1noc(CCCOc2ccc(Cl)cc2Cl)n1	0	0	5.2µM	0
O=c1[nH]c2cc3c(cc2cc1C(c1nnnn1Cc1ccccc1)N1CCN2CCCC2C1)OCCO3 (stereo unspecified)	?	?	12µM	0
Cc1ccc(NC(=O)c2cc(-c3ccc(C)o3)nc3ccccc23)cc1	25µM	?	0	0
CCN(CC)CCNC(=O)c1cc(-c2ccco2)nc2ccccc12	0	0	?	0
CCO[C@@H]1OC(C(=O)N2CCN(Cc3ccccc3)CC2)=C[C@H](c2csc3ccccc23)[C@H]1CCCO	0	?	6.6µM	0
Cc1onc(-c2ccccc2)c1C(=O)Nc1ccc(OC(C)C)cc1	0	0	0	0
Cc1ccc(-n2cc(CN3CCN(Cc4nccn4C)CC3)c(-c3ccc(F)cc3)n2)cc1	0	6.57µM	?	0
CCOC(=O)C1CCN(C(=O)C(=O)c2cn(CC(=O)N3CCCCCC3)c3ccccc23)CC1	0	12µM	10µM	0
Cc1[nH]c2ccccc2c1CC#N	0	0	0	0
Nn1c(CN2CCCCC2)nc2ccccc2c1=O	0	0	2.33µM	0
CCC(=O)N1CCc2cc(Br)cc(S(=O)(=O)CCC(=O)N3CCN(c4cccc(C(F)(F)F)c4)CC3)c21	0	-	-	-
O=C(Nc1ccccc1)Nc1cccc(NC(=O)Nc2ccccc2)c1F	0	0	0	0
CCNc1nc(NCC)n2c(SC(C(=O)Nc3cc(C)ccc3C)c3ccccc3)nnc2n1 (stereo unspecified)	0	?	11.7µM	0
SMILES	Sm TGR inh	Pf growth 48h	Pf growth 96h	SARS PLpro yeast
CCn1cnc2scc(-c3ccc(OC)cc3)c2c1=O	0	0	10µM	0
CC(C)(C)OC(=O)NCc1ccc(CNC(=O)c2[nH]cnc2C(=O)N[C@@H](Cc2ccccc2)C(=O)OC(C)(C)C)cc1	0	10.4µM	?	0
CCN(c1ccccc1)S(=O)(=O)c1ccc(NN)nc1	0	13µM	?	0
CCC(C(=O)Nc1nnc(-c2ccco2)s1)c1ccccc1 (stereo unspecified)	32µM	0	12µM	0
Cc1cc(-c2csc(NC(=O)C3=COCCO3)n2)c(C)n1C	0	?	?	0
CCOC(=O)c1c(S(=O)(=O)N2CCCC(C(=O)Nc3ccc(OCC)cc3)C2)c(C)n(C)c1C (stereo unspecified)	0	-	-	-
CN(C)S(=O)(=O)c1cccc(NC(=O)COc2ccccc2C(=O)NCc2ccccc2)c1	0	?	?	0
CCN1C(=O)[C@H]2[C@@H](c3ccc(-c4ccc(OC)cc4)c(OC)c3)N[C@@](C)(C(=O)OC)[C@H]2C1=O	0	?	?	0
COc1ccc(-c2nc(SCC(=O)Nc3c(C)cc(C)cc3C)n[nH]2)cc1	0	-	-	-
